Pf growth 96h – P. falciparum growth inhibition at 96 hours; Potency, µM (titrated, usually from 28.7 µM), inactives show at the highest dose activity change, negative = inhibition, actives largely listed as inhibitors; 6.9% of 320,000 active; AID 504834; P. falciparum luciferase reporter growth, 96 h; further: potency means the concentration at half of the fitted maximal effect; on the % scale 0 is the no-effect control and ±100 the full control effect
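Parasite growth measured via integrated firefly luciferase reporter in P. falciparum. Infected erythrocytes at 2% hematocrit, 0.05% parasitemia final were treated 96 hours at 37 C under 5% CO2, and luminescence was read.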
Pf growth 48h – P. falciparum growth inhibition at 48 hours (one generation); 5.9% of 310,000 active; AID 504832; Potency, µM (titrated, usually from 28.7 µM), without a hit: top-dose activity change, negative = inhibition, hits mostly inhibitors; P. falciparum luciferase growth in erythrocytes, 48 h; further: potency means the concentration at half of the fitted maximal effect; on the % scale 0 is the no-effect control and ±100 the full control effect
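Firefly luciferase activity from engineered P. falciparum reports growth; inhibitors lower the luminescent signal. Cultures contained 2% hematocrit erythrocytes at 0.1% final parasitemia.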
Shiga inhibitor – Shiga toxin inhibition; Vero cells, Shiga toxin protein synthesis inhibition reporter; inhibition, % at 38.7 µM; 9.2% of 290,000 active; in the data active means inhibition mostly above about 28%, no sharp cut-off; inactive means mostly below about 43%; further: 0% is about no effect
CHX counter – affects cycloheximide protein synthesis inhibition readout, counter-screen. cell reporter, cycloheximide protein synthesis inhibition counterscreen. max response, %. 12% of 300,000 active. AID 2314; in the data active means max response mostly above about 13%, no sharp cut-off; inactive means mostly below about 14%; further: read at 38.3 µM for the half of the compounds with a filed dose; 0% is about no effect
Sm TGR block – blocks Schistosoma mansoni thioredoxin glutathione reductase | Q962Y6 | 3% of 360,000 active | purified TGR, DTNB reduction, TNB absorbance 405 nm | Potency, µM (doses to about 114 µM), without a hit: at the top dose activity change, negative = inhibition, most hits filed as inhibitors | AID 485364; further: potency means the concentration at half of the fitted maximal effect; on the % scale 0 is the no-effect control and ±100 the full control effect; nearly all actives have a fitted effect of over 60% in size
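First, TGR (20 nM dispensed) and NADPH were mixed with compound. Second, a 15 min room-temperature incubation followed. Third, further NADPH and then DTNB were added to start the reaction. Finally, TNB absorbance was monitored kinetically.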
NS1 function inh – blocks influenza NS1 protein function. 0.4% of 270,000 active. Potency, µM (doses to about 46.1 µM), without a hit: at the top dose activity, positive = more growth; calls by dose curve; further: potency means the concentration at half of the fitted maximal effect; actives are rising curves; nearly all actives have a fitted effect of over 50% in size
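Recovery from NS1-induced slow growth read by OD600 in budding yeast switched to galactose assay medium (pH 6.0, -URA) at 1:100 dilution. Compound 23 nl per well; the matching strain lacking NS1 serves as control.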
* = called active by the depositor; ? = inconclusive; nt = not tested or not shown; ! = not confirmed by another sample. Rows were chosen to be rich in hits. Some 21% of all compounds tested hit in one or more screens of this group. Unless noted, the call rests on the fitted dose curve; in most records, active means well fitted curve in the direction sought with a large enough effect; inconclusive means small, poorly fitted or top-dose-only effect, or another doubt; inactive means no such curve, though single readings can be large; an effect the other way counts as inactive or inconclusive.

SMILES	Pf growth 96h	Pf growth 48h	Shiga inhibitor	CHX counter	Sm TGR block	NS1 function inh
O=C(Nc1cc(C(F)(F)F)ccc1N1CCOCC1)c1ccccc1	nt	-19.1%	-9.0	1.1	-4.2%	-3.1%
O=C(N=Nc1c(O)[nH]c2ccccc12)c1cc(NS(=O)(=O)c2cccs2)cc(NS(=O)(=O)c2cccs2)c1	?	?	-6.7	-6.9	11.4%	nt
Cc1ccc(/C=N/NC(=O)c2ccoc2C)o1	39.5%	104.3%	116.7*	43.9*	-10.0%	-5.8%
CC(C)(C)c1ccc(C(=O)Nc2ccc(CC(=O)O)cc2)o1	2.33µM*	nt	-19.3	-11.7	-6.1%	-1.3%
COc1cccc(C(=O)NCCSCc2c(F)cccc2Cl)c1	?	41.8%	nt	22.3*	3.3%	-55.1%
Cc1cc2nc3n(c2cc1C)CC1CC(C(=O)NCc2ccco2)N(C)C31 (stereo unspecified)	?	?	1.9	-4.5	-13.7%	-4.7%
O=C(OC1CCCCC1=O)c1cc(S(=O)(=O)N2CCOCC2)ccc1F (stereo unspecified)	?	?	-7.0	-2.1	-1.4%	3.0%
COc1ccc(NC(=O)C2=C(C)Nc3nc(CCCO)nn3C2c2ccc(O)cc2)cc1 (stereo unspecified)	nt	nt	nt	nt	2.0%	nt
Cc1c(NC(=S)NC(=O)c2cc3ccccc3o2)cccc1C(=O)O	-11.0%	20.6%	75.6*	53.7*	?	5.1%
COCCN(C(=O)CCC(=O)Nc1ccccn1)C(C(=O)NCCC(C)C)c1ccc(C)cc1 (stereo unspecified)	9.1%	-0.6%	-19.6	-7.4	-2.1%	-1.7%
COc1ccc(CN2C(=O)c3cccc4cccc(c34)C2=O)cc1	86.9%	?	-7.6	-4.5	7.7%	7.3%
Cc1cccn2c(=O)cc(CSc3nnc(NC(=O)c4ccc(F)cc4)s3)nc12	nt	nt	nt	nt	3.9%	nt
CCN(CC)S(=O)(=O)c1cc(-c2nnc(-c3ccc(Br)cc3)o2)ccc1Br	-0.8%	-5.9%	8.3	-2.2	-32.7%	4.8%
CSc1n[nH]c(/N=C/c2oc(O)c3ccccc23)n1	16.2%	14.4%	-14.2	-3.0	-4.4%	-2.0%
COc1ccc(NC(=O)Cc2ccc(C)c(C)c2)cc1Cl	?	?	24.7	20.4	2.1%	nt
CCOC(=O)c1cc(S(=O)(=O)Nc2ccc(F)cc2F)cn1C	29.1%	16.4%	-0.9	-4.2	-25.1%	-4.2%
NC(=S)N=Nc1c(O)n(Cc2ccccc2)c2ccccc12	13.5%	?	-15.4	-0.6	-16.8%	11.1%
Cc1cc(C)c2c(CN3CCN(C)CC3)cc(=O)oc2c1	nt	19.5%	-16.4	-1.3	-23.2%	-2.0%
COc1ccc(C2C=C(c3ccccc3)Nc3nc(NC(C)=O)nn32)cc1 (stereo unspecified)	nt	-14.3%	-7.1	-3.4	20µM*!	2.7%
C=CCn1c(SCc2ccc3c(c2)OCO3)nc2scc(-c3ccco3)c2c1=O	11.0%	23.1%	-11.8	-0.1	?	21.2%
O=C(Cn1nnc2ccccc21)C1CC1	0.8%	14.7%	-8.2	-1.5	11.2%	-7.2%
c1coc(CNCc2cccs2)c1	9.28µM*	23.0%	-4.8	-1.1	6.0%	14.1%
CC(C)CC(NC(=O)OC(C)(C)C)c1cn([C@@H](CCCCNC(=O)OC(C)(C)C)C(=O)N2CCN(C(=O)OC(C)(C)C)CC2)nn1 (stereo partly specified)	3.7µM*	?	-13.5	-1.0	-7.5%	8.1%
O=S(=O)(c1ccccc1)c1cnn(-c2ccccc2)c1-c1ccc(F)cc1	5.86µM*	?	-6.9	-2.6	16.2%	-1.5%
COc1ccc(N(C(=O)c2ccncc2)S(=O)(=O)c2cccc([N+](=O)[O-])c2)cc1	?	10.2%	25.3	-1.9	31.6µM*	-15.2%
Cc1cc(C=C2C(=O)c3ccccc3C2=O)c(C)n1C	4.65µM*	-18.3%	63.0*	64.8*	-18.2%	5.6%
c1ccc(CCn2nnc3ccccc32)cc1	103.8%	92.3%	188.7*	50.0*	-15.8%	0.9%
N#Cc1ccc[n+](CC(=O)c2ccc(NC(=O)c3ccccc3)cc2)c1	9.5%	?	31.7*	13.6	-19.5%	10.1%
COc1cc(C)c(CN2CC=C(c3ccc(F)cc3)CC2)cc1C	11.7µM*	39.7%	nt	-2.1	1.1%	-5.5%

Compound activity: PubChem, National Center for Advancing Translational Sciences (NCATS)
